Source: PubChem
PAFAH2 inh = PAFAH2 enzyme inhibitors, primary screen, biochemical, fluorescence polarization, human; Platelet-activating factor acetylhydrolase 2, cytoplasmic (Homo sapiens), Q99487; recombinant PAFAH2, FP-rhodamine activity probe; inhibition, % at 3.39 µM; hit rate 0.99% among 340,000; AID 492956, 2010;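 active = inhibition above the mean over all tested compounds plus 3 SD, cut at about 30% in these data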;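 also: inhibitors block probe labeling of enzyme so polarization drops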
PAFAH1B2 FP inh = PAFAH1B2 enzyme inhibitors, primary screen, biochemical, fluorescence polarization, human | hit rate 1.2% among 340,000 | inhibition, % at 3.39 µM | Platelet-activating factor acetylhydrolase IB subunit alpha2 (Homo sapiens), P68402 | recombinant PAFAH1B2, FP-rhodamine activity probe;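 active = inhibition above the mean of all tested compounds plus 3 SD, cut at about 24% in these data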
LYPLA1 inh = LYPLA1 inhibitors, primary screen, counter-screen for PME1 inhibitor project, biochemical, fluorescence polarization, FP-Rh probe ABPP; inhibition, % at 5.9 µM; hit rate 0.16% among 320,000; recombinant LYPLA1;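 active = inhibition above the mean of all tested compounds plus 3 SD, set per campaign, cut at about 14% in these data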;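 also: inhibitors block serine hydrolase probe labeling of LYPLA1 so polarization falls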
PAFAH1B3 inh = PAFAH1B3 enzyme inhibitors, primary screen, biochemical, fluorescence polarization, human | inhibition, % at 3.39 µM | recombinant PAFAH1B3, FP-rhodamine probe | Platelet-activating factor acetylhydrolase IB subunit alpha1 (Homo sapiens), Q15102 | AID 492972, 2010 | hit rate 0.28% among 340,000;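 active = inhibition above the screen-wide average of all tested compounds plus 3 SD, cut at about 25% in these data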
LYPLA2 inh = LYPLA2 inhibitors, primary screen, counter-screen for PME1 inhibitor project, biochemical, fluorescence polarization, FP-Rh probe ABPP | hit rate 0.38% among 320,000 | recombinant LYPLA2 | Acyl-protein thioesterase 2 (Homo sapiens), O95372 | inhibition, % at 5.9 µM;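 active = inhibition above the screen-wide mean plus 3 SD, limit set per campaign, cut at about 26% in these data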
pPAFAH inh = pPAFAH enzyme inhibitors, primary screen, biochemical, fluorescence polarization, human | Platelet-activating factor acetylhydrolase (Homo sapiens), Q13093 | recombinant pPAFAH, FP-rhodamine probe fluorescence polarization | inhibition, % at 3.39 µM | hit rate 1.5% among 330,000;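 active = inhibition above the mean inhibition across the screen plus 3 SD, cut at about 25% in these data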;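 also: inhibitors block binding of the rhodamine activity-based probe so polarization drops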
Target sequence (Q13093 whole entry, looked up): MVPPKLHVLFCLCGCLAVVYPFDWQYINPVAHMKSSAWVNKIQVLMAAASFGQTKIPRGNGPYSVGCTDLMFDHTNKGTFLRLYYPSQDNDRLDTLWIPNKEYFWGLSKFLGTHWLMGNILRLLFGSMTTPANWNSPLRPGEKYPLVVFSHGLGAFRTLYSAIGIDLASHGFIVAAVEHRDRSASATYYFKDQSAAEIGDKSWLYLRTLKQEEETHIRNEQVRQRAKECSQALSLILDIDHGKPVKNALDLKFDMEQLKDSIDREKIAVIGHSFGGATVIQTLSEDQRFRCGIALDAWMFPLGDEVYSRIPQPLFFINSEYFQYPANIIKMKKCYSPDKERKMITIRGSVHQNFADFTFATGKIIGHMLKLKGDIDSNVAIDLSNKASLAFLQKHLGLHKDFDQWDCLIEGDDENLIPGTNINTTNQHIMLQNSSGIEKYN
LYPLA2 conf = LYPLA2 inhibitors, retest, confirmation, counter-screen for PME1 inhibitor project, biochemical, fluorescence polarization, FP-Rh probe ABPP. shares compounds with LYPLA2 inh. recombinant LYPLA2. inhibition, % at 5.9 µM. hit rate 72% among 1,100. AID 2232, 2010;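 active = mean inhibition across replicates above the hit cutoff set in the primary screen, cut at about 26% in these data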;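 also: blocked labeling of the enzyme by serine hydrolase FP-Rh probe lowers polarization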
LYPLA2 ABPP = LYPLA2 inhibitors in proteome, late-stage follow-up, gel-based competitive ABPP, fluorescence, assay provider; shares compounds with LYPLA2 inh; rhLYPLA2 in mouse brain proteome, gel ABPP FP-Rh; inhibition, % at 20 µM; hit rate 30% among 150; AID 652029, 2013;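 active = inhibition of LYPLA2 enzyme probe labeling above about 50%, limit read from the data; inactive = inhibition below that limit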;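 also: loss of FP-Rh probe labeling of the LYPLA2 gel band measured as band density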
Each line names hits and unclear results; the compound was inactive in the other large screens (follow-up assays come after a bar, where shown). Most compounds without a hit are left out; they make up all but 2.9% or so of the library.

CC(=O)NCCc1ccc(C(=O)Cn2cnc3ccccc3c2=O)cc1	LYPLA2 inh 29 | LYPLA2 conf 39
O=C1NC(Cc2ccccc2)c2nc3ccc(Cl)cc3c(=O)n2-c2ccc(Cl)cc21 (stereo unspecified)	LYPLA2 inh 26 (no result: PAFAH2 inh, PAFAH1B2 FP inh, PAFAH1B3 inh) | LYPLA2 conf inactive
CC(=O)c1cc(C#N)c(SCc2ccccc2C#N)nc1C	LYPLA2 inh 46 | LYPLA2 conf 46
N#CCSc1nnc(Nc2ccccc2)s1	none
Cc1cccc(NS(=O)(=O)c2cc(C(=O)N3CCCCCC3)ccc2C)c1	none
CCc1nnc(NC(=O)CN2C(=O)NC3(CCCC3)C2=O)s1	none
Cc1ccc(F)cc1CNC(=O)c1cc(COc2ccc3ncccc3c2)on1	LYPLA2 inh 46 (no result: PAFAH2 inh, PAFAH1B2 FP inh, PAFAH1B3 inh) | LYPLA2 conf 54 | LYPLA2 ABPP inactive
CN(CC(=O)Nc1ccc(F)c(F)c1F)C(=O)CC1OC(=O)c2ccccc21 (stereo unspecified)	none
Cc1ccc(S(=O)(=O)/N=C(/c2ccccc2)N2CCOCC2)cc1	none
COc1ccc(-c2cc(C(=O)N3CCN(c4ccc(F)cc4)CC3)no2)cc1OC	LYPLA2 inh 39 | LYPLA2 conf 33
O=C(NNc1ccccc1[N+](=O)[O-])Nc1ccc(Cl)c(Cl)c1	LYPLA2 inh 49 | LYPLA2 conf 44
Cc1nc(-c2ccc(S(=O)(=O)N3CCCN(CCc4ccccc4)CC3)s2)cs1	LYPLA2 inh 61 (no result: PAFAH2 inh, PAFAH1B2 FP inh, PAFAH1B3 inh) | LYPLA2 conf 68 | LYPLA2 ABPP 50
O=C(c1cc(-c2cccs2)on1)N1CCN(c2ccc(F)cc2)CC1	LYPLA2 inh 28 | LYPLA2 conf 27
COC(=O)C1C(c2ccccc2)C(C(=O)O)C1c1ccccc1 (stereo unspecified)	none
O=C(NNc1ccccc1[N+](=O)[O-])Nc1ccccc1	LYPLA2 inh 28 | LYPLA2 conf inactive
O=C1CC(N2CCN(Cc3ccc(Cl)cc3)CC2)C(=O)N1CCc1ccccc1 (stereo unspecified)	none
O=C1CCCN1CCCNc1ncnc2c1cnn2-c1ccc(Cl)cc1	LYPLA2 inh 30 | LYPLA2 conf 29
COc1ccc(O)c(/C=N/N2CCCCC2)c1	none
Cc1ccc(C(=O)CSc2ccccn2)cc1	none
COc1ccc(C2C(C(=O)c3ccco3)=C(O)C(=O)N2c2nnc(C)s2)cc1OC (stereo unspecified)	none
COc1ccccc1Nc1ncc(C(=O)N2CCN(Cc3ccc(OC)c(OC)c3OC)CC2)c2ccccc12	LYPLA2 inh 46 | LYPLA2 conf inactive
O=C(Nc1cc(Sc2ccccn2)cc([N+](=O)[O-])c1)c1ccc([N+](=O)[O-])cc1	LYPLA2 inh 57 | LYPLA2 conf inactive
O=C(NCc1cccc(Cl)c1)c1cc(COc2ccc3ncccc3c2)on1	LYPLA2 inh 39 | LYPLA2 conf 36
CCc1ccc(C(=O)Cn2ncc(Cl)c(Cl)c2=O)cc1	LYPLA2 inh 31 | LYPLA2 conf 35
CCc1nnc(NC(=O)C2Cc3ccccc3CN2S(=O)(=O)CC)s1 (stereo unspecified)	none
COC(=O)CCC(=O)Oc1ccc(OC(=O)CCC(=O)OC)cc1	none (no result: PAFAH2 inh, PAFAH1B2 FP inh, PAFAH1B3 inh)
COc1ccc(C(=O)COc2ncnc3cc(Cl)ccc23)cc1	LYPLA2 inh 27 | LYPLA2 conf 31
O=C(COc1ncnc2ccccc12)c1ccc(Cl)cc1	LYPLA2 inh 29 | LYPLA2 conf inactive
